# A selection: hits, their analogues and other compounds. The true share with any hit is near 9.3%.
# FLuc modulator – qHTS profiling assay for firefly luciferase inhibitor/activator using purifed enzyme and Km concentrations of substrates (counterscreen for miR-21 project); Luciferin 4-monooxygenase (Photinus pyralis), P08659; purified FLuc, Km substrates, luminescence inhibition; Potency, µM (doses to about 57.5 µM), usual class: inhibitors; 360,000 compounds, 6.9% hits; AID 588342, 2011; note: nearly all actives have a fitted effect of over 55% in size
# Target sequence (P08659 whole entry, looked up): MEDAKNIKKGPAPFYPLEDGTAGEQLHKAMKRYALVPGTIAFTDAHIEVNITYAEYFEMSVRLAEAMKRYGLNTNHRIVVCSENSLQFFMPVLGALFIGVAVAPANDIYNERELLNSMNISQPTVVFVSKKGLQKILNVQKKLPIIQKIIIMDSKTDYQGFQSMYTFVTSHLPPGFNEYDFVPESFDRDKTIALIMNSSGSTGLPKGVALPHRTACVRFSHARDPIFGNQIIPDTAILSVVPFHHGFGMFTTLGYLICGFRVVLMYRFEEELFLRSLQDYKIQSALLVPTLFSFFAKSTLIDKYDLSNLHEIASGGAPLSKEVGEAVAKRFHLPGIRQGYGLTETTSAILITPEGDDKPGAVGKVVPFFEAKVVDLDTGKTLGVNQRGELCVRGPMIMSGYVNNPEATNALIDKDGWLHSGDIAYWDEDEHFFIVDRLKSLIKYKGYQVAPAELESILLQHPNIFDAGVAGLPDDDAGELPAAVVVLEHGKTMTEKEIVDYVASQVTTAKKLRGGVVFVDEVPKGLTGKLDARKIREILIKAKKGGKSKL
#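 Purified P. pyralis luciferase (10nM final) with 10uM D-luciferin and 10uM ATP (Km levels) in 50mM Tris acetate pH 7.5, 10mM Mg acetate, 0.01% Tween-20, 0.05% BSA; qHTS 6-point titration, ~60 µM downward; luminescence read.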
# NPC1 prom act – qHTS Assay for NPC1 Promoter Activators | Huh7 NPC1 promoter luciferase reporter, 24 h | Potency, µM (titrated, usually from 9.22 µM), hits mostly activators | 320,000 compounds, 2.4% hits; note: nearly all actives have a fitted effect of over 60% in size
#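 Cells: Huh7 expressing luciferase under the NPC1 promoter, 1500/well. Seeded 2 h, compound added, incubated 24 h at 37 °C. Luciferase reagent, 10 min ambient, then luminescence.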
# SMN2 splice up – qHTS Assay for Enhancers of SMN2 Splice Variant Expression; HEK293 SMN2-luciferase splicing reporter, luminescence, 30-36 h; Potency, µM (top dose mostly 46.1 µM), actives largely listed as activators; 210,000 compounds, 2.8% hits; AID 1458, 2008; note: nearly all actives have a fitted effect of over 55% in size
#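 HEK293 cells carry an SMN2 minigene-luciferase reporter in which exon 7 inclusion puts luciferase in frame. Cells were seeded at 2000 cells/well, attached for 10-12 hours, then exposed to compounds for 30-36 hours at 37C before ONE-Glo luminescence.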
# Rab9 promoter act – qHTS Assay for Rab9 Promoter Activators; Huh7 Rab9 promoter-luciferase reporter, luminescence, 24 h; AID 485297, 2010; 320,000 compounds, 2.8% hits; Potency, µM (top dose mostly 9.22 µM), hits mostly activators; note: nearly all actives have a fitted effect of over 60% in size
#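 Stable Rab9-luc Huh7, 1500 cells/well, 2 h settle; cmpd in DMSO, 24 h, 37 °C/5% CO2; luciferase reagent 10 min RT; luminescence.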
# ELG1 DNA repair – qHTS screen for small molecules that inhibit ELG1-dependent DNA repair in human embryonic kidney (HEK293T) cells expressing luciferase-tagged ELG1. 330,000 compounds, 2.3% hits. HEK293T ELG1-luciferase reporter, luminescence, 16 h; DNA damage induced by 5-fluorouridine. Potency, µM (series often up to 46.1 µM), actives largely listed as inhibitors; note: nearly all actives have a fitted effect of over 55% in size
#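 Luminescence from the luciferase reporter, measured 30 min after ONE-Glo reagent at room temperature, was the read-out. Beforehand, 2,000 cells per well were exposed for 16 hr at 37 °C to 5-fluorouridine together with compound or vehicle.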
# ELG1 genotox – qHTS screen for small molecules that induce genotoxicity in human embryonic kidney (HEK293T) cells expressing luciferase-tagged ELG1 | HEK293T ELG1-luciferase reporter, luminescence, 16 h | Potency, µM (doses to about 46 µM), actives largely listed as activators | 330,000 compounds, 1.3% hits; note: nearly all actives have a fitted effect of over 60% in size
#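 HEK293T cells expressing luciferase-tagged ELG1 were treated with compound or DMSO for 16 hr at 37°C. Luciferase activity was then read after 30 min with ONE-Glo at room temperature; rising signal flags genetic stress.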
# Numbers stand for hits; 0 = inactive; ? = inconclusive; - = no result given; [ ] = another dose, or the depositor's remark. Calls come from the whole dose curve; as a rule, active = well fitted curve in the direction sought with a large enough effect; inconclusive = small, poorly fitted or top-dose-only effect, or another doubt; inactive = no such curve, though single readings can be large; an effect the other way counts as inactive or inconclusive.
SMILES,FLuc modulator,NPC1 prom act,SMN2 splice up,Rab9 promoter act,ELG1 DNA repair,ELG1 genotox
O=C(CSc1nc2ccccc2[nH]1)N1CCN(c2ccccc2)CC1,0,0,0,0,0,0
O=C(O)CCCn1ccc2cc(S(=O)(=O)N3CCCC3)ccc21,0,0,-,0,0,0
CCC(=O)Nc1cccc(-c2cnc3ccccc3n2)c1,19µM,?,0,?,?,?
O=c1[nH]cnc2nc(-c3ccccc3)c(-c3ccccc3)nc12,0,0,0,0,0,0
COc1ccc(-c2cc(C(=O)N/N=C/c3cccnc3)c3ccccc3n2)cc1,1.1µM,0,-,0,?,0
CCOc1ccc(-c2csc(Cn3c(CN4CCN(C)CC4)nc4ccccc4c3=O)n2)cc1,0,0,-,0,21µM,0
O=C(c1cnn(C(=O)COc2ccc(Cl)cc2)c1)c1ccccc1O,0,0,0,0,?,0
Cc1ccc(C(=O)Nc2cc(C)c(OCC(=O)N3CCOCC3)c(C)c2)cc1,0.67µM,?,11µM,2.8µM,?,?
N#C/C(=C\c1ccc(-c2ccc(C(=O)O)cc2)o1)C(=O)Nc1ccc(F)cc1,2.4µM,?,-,?,0,0
Cc1nc(CSc2nsc(/C=C/N(C)C)c2C#N)cs1,23.9µM,0,0,0,0,0
Nc1cc(S(=O)(=O)Nc2ccc(Cl)cc2)ccc1N1CCOCC1,?,0,-,0,15µM,0
Cc1ccccc1N1CCN(c2ccc(NC(=O)C3CCCCC3C(=O)O)cc2)CC1 (stereo unspecified),11µM,0,0,0,?,0
Cc1cc(C(=O)CS(=O)(=O)c2ccc(F)cc2)cc(C)c1O,?,0,-,0[1.84 µM],?,?
Cc1cccc(-c2noc(CCCC(=O)Nc3cccnc3)n2)c1,0,0,0,0,0,0
CC1CCC2(CC1)NC(=O)N(CC(=O)Nc1ccc3c(c1)OCCO3)C2=O (stereo unspecified),26.9µM,?,?,3.55µM,?,?
CCn1nnc(NC(=O)c2cccc(-c3cc4ccccc4oc3=O)c2)n1,15µM,?,13µM,2.5µM,?,?
CC(=O)c1cccc(NC(=O)CC2SC(N3CCCCC3)=NC2=O)c1 (stereo unspecified),0,0,0,0,0,0
COc1ccc(Cn2nnnc2CN(Cc2cc3cccc(C)c3[nH]c2=O)C2CCCC2)cc1,0,0,0,0,?,0
Cc1ccc(CNC(=O)Cn2ccc(NC(=O)OCc3ccccc3)nc2=O)o1,0,0,-,0,0,0
CCn1c(SCC(=O)NC(=O)Nc2ccc3c(c2)OCCO3)nnc1-c1cccs1,19µM,0,0,0,?,0
CN(C)C(=O)CCCc1nc(-c2ccc(Cl)cc2)no1,?,?,0,3.2µM,?,15µM
O=C(COc1cccnc1[N+](=O)[O-])N1CCC(Cc2ccccc2)CC1,-,-,-,-,0,0
COc1ccccc1NC(=S)Nc1ccccn1,?,0,?,0,0,0
O=C(Nc1ccccc1C(=O)N/N=C/c1ccco1)c1ccccc1,21µM,0,0,0,0,0
Cc1cc(/C=C2\NC(=O)NC2=O)c(C)n1-c1ccc(N2CCOCC2)cc1,0,0,-,0,?,0
SMILES,FLuc modulator,NPC1 prom act,SMN2 splice up,Rab9 promoter act,ELG1 DNA repair,ELG1 genotox
COc1cccc(NC(=O)CC(=O)c2ccc([N+](=O)[O-])cc2)c1,2.1µM,?,-,0[1.84 µM],?,0
O=c1cc(O)c2c(=O)n(Cc3ccccc3)c3ccccc3c2o1,0,0,0,0,?,0
Oc1ccc(/C=N/Nc2ccnc3cc(Cl)ccc23)c(O)c1O,?,0,-,0,0,0
CCOCCCNC(=O)c1cccc(OC2CCN(S(C)(=O)=O)CC2)c1,11µM,3.5µM,-,2.8µM,?,?
O=C1c2ccccc2CC1Sc1nnc(-c2ccccn2)o1 (stereo unspecified),12µM,0,0,0,?,0
Cn1c(SCc2ccccc2)nnc1-c1cnccn1,0,0,0,6.31µM,?,0
COc1cc2cc(CN(Cc3nnnn3Cc3ccco3)C3CCCCC3)c(=O)[nH]c2cc1OC,0,0,0,0,0,0

# Assay outcomes deposited in PubChem BioAssay by National Center for Advancing Translational Sciences (NCATS).
